Measured values reported in PubChem BioAssay AID588852 (The Scripps Research Institute Molecular Screening Center, 2011).
Screen size: about 360,000 compounds; about 4,600 (1.3%) were called active. Shown is part of a subset that was picked to be rich in actives. A number with no mark means an inactive call.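 How the source made its calls: active means percent inhibition above its own plate's cutoff, namely the mean of that plate's compound wells plus 3 SD; inactive means the rest.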

target: Muscarinic acetylcholine receptor M1 (Homo sapiens) (UniProt P11229); assay: CHRM1 blockers of acetylcholine calcium response – CHO-K1 cells, Fluo-8 calcium fluorescence, 1536-well, primary screen (AID 588852); details: CHO-K1 hM1, Fluo-8 calcium fluorescence, ACh EC80 antagonist; at 3 µM; hits give high values;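 further: peak over basal fluorescence ratio during 140 s after agonist addition; 0% = ACh EC80 plus DMSO and 100% = DMSO alone without agonist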
Sequence (P11229 whole entry, looked up): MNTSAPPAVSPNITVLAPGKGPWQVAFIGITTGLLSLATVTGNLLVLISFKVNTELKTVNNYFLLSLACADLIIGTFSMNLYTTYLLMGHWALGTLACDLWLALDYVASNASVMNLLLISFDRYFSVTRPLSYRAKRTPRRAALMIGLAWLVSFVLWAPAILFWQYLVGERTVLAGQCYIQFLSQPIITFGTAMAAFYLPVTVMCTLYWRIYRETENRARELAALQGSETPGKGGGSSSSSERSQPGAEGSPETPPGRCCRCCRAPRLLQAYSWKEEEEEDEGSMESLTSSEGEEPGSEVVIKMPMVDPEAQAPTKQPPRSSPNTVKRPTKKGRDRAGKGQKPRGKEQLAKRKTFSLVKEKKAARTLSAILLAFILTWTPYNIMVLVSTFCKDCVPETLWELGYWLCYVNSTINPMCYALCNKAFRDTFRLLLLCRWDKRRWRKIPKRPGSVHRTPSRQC

Structure (SMILES) | inhibition
O=C(c1ccccc1Oc1ccccc1)N1CCN(c2ccc(F)cc2)CC1 | 4.1%
O=C(CSc1nnc(-c2ccco2)o1)NCC(=O)c1ccccc1 | -3.08%
OCC1(CCc2ccccc2)CCN(Cc2ccc3nsnc3c2)CC1 | -4.82%
Cc1ccc(C(=O)NC(C)C(c2cccs2)N2CCOCC2)cc1C (centres undefined) | -6.99%
CC(=O)c1ccc(NC(=O)CSc2nc3ccccc3c(=O)n2CCCN2CCOCC2)cc1 | 1.86%
Clc1cccc(Cc2c(-c3cccc(Cl)c3)nc3ccc(Cl)cn23)c1 | -29.8%
CC1CC(C)CN(CC(=O)N2c3ccccc3CCc3ccccc32)C1 (centres undefined) | 4.81%
CCN1C(=O)C(C(=O)NC(C)c2ccccc2)C2CC1(C)Oc1ccccc12 (centres undefined) | -3.28%
O=C(NCC(=O)N(CC1CCCO1)C(C(=O)NC1CCCCC1)c1ccccc1)c1ccco1 (centres undefined) | -7.84%
Cc1ccc(-c2nc(C#N)c(NCCCn3ccnc3)o2)cc1 | -17.5%
c1ccc2cc(OCCN3CCCC3)ccc2c1 | -1.41%
CC(NC(=O)COc1cccnc1[N+](=O)[O-])c1ccc(Cl)cc1Cl (centres undefined) | 42.6% (active)
CC(=O)c1cccc(OCc2cc(C(=O)NC(C)Cc3cccnc3)no2)c1 (centres undefined) | 18.6%
Cc1cc(C)cc(NC(=O)C(c2ccccc2)N2CCN(CC(=O)N3CCCC3)CC2)c1 (centres undefined) | 3.45%
OCCC1CN(Cc2ccc3nsnc3c2)CCN1C1CCCCC1 (centres undefined) | 31.7% (active)
COC(=O)CCSc1nccn1Cc1ccccc1 | -11.6%
NC(=O)C1=C[C@@H](c2csc3ccccc23)C[C@@H](OCc2ccc(CO)cc2)O1 | -1.54%
CCSc1nsc(NC(=O)Nc2cccc(C(C)=O)c2)n1 | 51.1% (active)
CN(Cc1ccccc1)C(=O)CCC1CCN(C(=O)c2ccco2)CC1 | 31.3% (active)
COc1ccccc1N1CCN(CC(=O)NCCc2ccc(S(N)(=O)=O)cc2)CC1 | 4.39%
CC(C)c1ccc2oc(=O)cc(CN3CCN(Cc4ccccc4)CC3)c2c1 | -7.34%
Cc1c(CN2CCC(C)CC2)c(=O)n(-c2ccccc2)n1C | 8.27%
CN(C)Cc1c(C(=O)N/N=C/c2ccccc2OCc2ccc(F)cc2)nnn1-c1nonc1N | -17.7%

Structure (SMILES) | inhibition
O=C(CSc1nc2ccccc2o1)N1c2ccccc2Sc2ccc(Cl)cc21 | -3.61%
CC(C)C(NC(=O)c1c(F)cccc1F)C(=O)NNC(=O)c1ccccc1 (centres undefined) | 7.65%
COc1ccc(CC(N)c2csc(NC(=O)NC(c3ccccc3)c3ccccc3)n2)cc1 (centres undefined) | -1.87%
COc1ccc([N+](=O)[O-])cc1C1NN=C(c2cccc3ccccc23)S1 (centres undefined) | -11%
COc1ccc(CCNc2ncnc3nc[nH]c23)cc1OC | 5.06%
Fc1ccc2[nH]c3c(N4CCSCC4)ncnc3c2c1 | 41.1% (active)
Cc1nc(COc2cc3oc(=O)cc(C)c3cc2Cl)cs1 | -7.17%
Cc1cc(C)cc(C(=O)NCCN2CCOCC2)c1 | -11.1%
CCCN1CNC(=S)N(CCc2ccccc2)C1 | -6.28%
Fc1ccccc1CCNc1nnnn1-c1ccccc1 | -15.4%
Cc1sc2ccccc2c1CNC[C@H]1O[C@@H](n2ccc(=O)[nH]c2=O)[C@H](O)[C@@H]1O | -6.07%
Cc1ccc2cc(C)c(N3CCC(C)CC3)nc2c1 | 1.39%
O=S1(=O)CC(N2CCN(CCO)CC2)CN1C1CCCC1 (centres undefined) | -4.22%
CC(=O)N1CCc2c(sc(NC(=O)CCS(=O)(=O)c3ccc(C)cc3)c2C(N)=O)C1 | -9.37%
COc1ccc(S(=O)(=O)N2CCN(C(=O)N(C)C)C2C)cc1 (centres undefined) | -7.85%
Cc1ccccc1NC(=O)COc1cccc2c1CCNC2=O | -7.58%
CCOC(=O)[C@H]1Nc2ccc(Cl)cc2[C@@H]2[C@H]1C1CC(c3ccccc31)N2C(=O)OCc1ccccc1 (some centres undefined) | 6.68%
CC1CCC2CCCCC2N1C(=O)c1cc([N+](=O)[O-])cc([N+](=O)[O-])c1 (centres undefined) | -3.75%
CCN(CCCNC(=O)c1ccc2c(c1)NC(=O)CN2C)c1cccc(C)c1 | 8.18%
COC(=O)C1=C(C)NC2=C(C(=O)c3ccccc32)C1c1ccc(-c2ccc(C(=O)O)cc2)o1 (centres undefined) | 32.9% (active)
O=C(c1ccc2c(c1)N(Cc1ccc(F)cc1)C(=O)c1ccccc1S2(=O)=O)N1CCN(c2ccccn2)CC1 | -3.64%
CC(Sc1sc(=S)sc1SC(C)C(=O)O)C(=O)O (centres undefined) | 1.12%
O=C(Oc1ccc(-c2nnco2)cc1)c1ccc(F)c(S(=O)(=O)N2CCOCC2)c1 | 38.5% (active)

Structure (SMILES) | inhibition
CCN(CC)CCn1c2c(c(SCC(=O)Nc3ccc(C(C)C)cc3)nc1=O)CCC2 | 7.72%
CCCC(=O)N1CCC1(C)C(=O)Nc1ccc(-n2cncn2)cc1 (centres undefined) | -15.8%
COc1cccc(CN(C)CC(O)COC(c2ccccc2)c2ccccc2C)c1 (centres undefined) | 16.4%
Cc1cccc(CSc2nnc(C)c(=O)n2N)c1 | -6.73%
Cc1ccccc1OCC(=O)NNC(=O)c1cc(S(=O)(=O)N(C)C)ccc1N1CCCC1 | -9.89%
Cc1ccc(-c2ccc(=O)n(Cc3ccc(F)cc3Cl)n2)cc1 | -14.4%
CCCCC(=O)N(C)c1c(CC)nc2c(OCc3ccc(Cl)cc3Cl)cccn12 | 23.1%
Nc1c(C(=O)c2cccs2)sc2nsc(SCCN3CCCCC3)c12 | 44.1% (active)
CCSC(C)CC1C/C(=N/O)c2c(C)noc2C1 (centres undefined) | 46.6% (active)
CC(=O)c1c(C)[nH]c(C(=O)COC(=O)c2cccc(S(=O)(=O)N(C)c3ccccc3)c2)c1C | 57% (active)
COc1cccc(C=CC(=O)C=CC=Cc2ccccc2)c1 | -3.17%
CCc1ccc[n+](-c2nc([O-])sc2C=O)c1 | -4.29%
Cc1c(CN2CCCC(C(=O)c3cccc(Cl)c3)C2)c(=O)n(-c2ccccc2)n1C (centres undefined) | 27.6% (active)
CN(C)C(=O)N1CCNCC1 | -11.2%
Cc1cc2c(cc1C)N1C(=O)c3cc4ccccc4cc3NC(=O)C1C(=O)N2 (centres undefined) | -27%
Cn1cccc1C(=O)NNC(=O)COc1ccc(Br)cc1 | -13%
CCN(Cc1ccccc1)C(=O)CN1C(=S)NC(C)(C)CC1C (centres undefined) | -5.27%
CC(C)(C)NC(=O)CSC(=Nc1ccccc1F)NC#N | -1.14%
O=c1[nH]c2ccccc2n1C1CCN(CCOc2ccccc2)CC1 | 78.4% (active)
CCc1nc2c(OCc3ccccc3)cccn2c1N(C)C(=O)c1ccco1 | -4.6%
CC(=O)Nc1ccc(NC(=O)CSc2nnnn2C2CCCCC2)cc1 | -17.6%
CC(C)c1ccc(N2CC(C(=O)Nc3nccs3)CC2=O)cc1 (centres undefined) | 12.6%
COc1ccc(NC(C(=O)Nc2cccc(C(C)=O)c2)c2ccccc2)cc1 (centres undefined) | -3.24%

Structure (SMILES) | inhibition
CC(=O)N1CCCc2cc(S(=O)(=O)CCC(=O)N3CCN(c4ccccc4)CC3)ccc21 | -7.27%
CN1CCN(S(=O)(=O)c2cccc(C(=O)N3CCc4ccccc43)c2)CC1 | 6.81%
CSCCC(NC(=O)c1ccccc1)C(=O)N1CCN(Cc2ccc(Cl)cc2)CC1 (centres undefined) | 31.4% (active)
O=C(CSc1nc2c(cnn2-c2ccc(F)cc2)c(=O)[nH]1)N1CCCCCC1 | 39.7% (active)
C[C@H]1CN([C@@H](C)CO)S(=O)(=O)c2ccc(Br)cc2O[C@H]1CN(C)C(=O)c1cnccn1 | -4.86%
c1ccc2cc3[nH]c(CN4CCCCC4)nc3cc2c1 | -5.8%
CC(C)(C)c1ccc(CCC2OCC(CN3CCOCC3)O2)cc1 (centres undefined) | -5.48%
O=C(NCC(O)c1nc2ccccc2[nH]1)c1ccc(Br)cc1 (centres undefined) | -13.3%
CN(C)/C=C(\C#N)C(=O)c1cccnc1Oc1ccc(F)cc1F | -0.88%
CCOP(=O)(OCC)C(Cc1ccccc1)N=C(c1ccccc1)c1ccccc1 (centres undefined) | -5.83%
COc1cccc(CNC(=O)CCC2CCCN(Cc3ccc(OC(F)F)cc3)C2)c1 (centres undefined) | 20.6%
O=c1c2c(nc3n1CCCCC3)sc1c(O)cccc12 | -13.7%
CCc1ccc2c(c1)NC(=O)C2(C)Cc1ccc(OC(F)(F)F)cc1 (centres undefined) | -13.1%
CCCNC(=O)C1(C)CCN(Cc2csc(-c3ccc(Cl)cc3)n2)C1 (centres undefined) | 15.8%
Cc1nc2nc(C)c(NS(=O)(=O)c3ccc(C(C)(C)C)cc3)c(=O)n2[nH]1 | 20.2% (active)
COC(=O)C1(S(=O)(=O)C2(C(=O)OC)CCCC2)CCCC1 | -1.25%
Nn1c(SCC(=O)Nc2nccs2)nncc1=O | 11.7%
Oc1ccccc1N1CCN(c2ncnc3sc(-c4ccccc4)cc23)CC1 | 25.7% (active)
CCC(C)N1C(=O)S/C(=C/c2ccc(Sc3nc4ccccc4[nH]3)o2)C1=O (centres undefined) | 32.9% (active)
O=S(=O)(/C=C/c1ccccc1)N1CCNCC1 | -8.17%
